# Assay results taken from PubChem BioAssay (Tox21).
# Records with an inconclusive call do not appear. A call without a number means that no potency is given here. A structure can be active in one record and inactive in another. Active and inactive are the calls of the source. Unless noted, calls follow the shape of the dose curve; as a rule, active = well fitted curve in the direction sought with a large enough effect in the repeat runs; inconclusive = weak or mixed curves; inactive = no such curve, though single readings can be large; an effect the other way counts as inactive or inconclusive.
# Key:
# [1] = qHTS assay to identify aromatase inhibitors - cell viability counter screen (AID 743084);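 also: cells stimulated with testosterone during compound exposure; nearly all actives have a fitted effect of over 55% in size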; also: potency is read from the fitted curve at half-maximal effect
# [2] = qHTS assay to identify small molecule that activate the aryl hydrocarbon receptor (AhR) signaling pathway - cell viability counter screen (AID 743086); also: nearly all actives have a fitted effect of over 45% in size; also: potency is read from the fitted curve at half-maximal effect
# Procedure, shortened: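 HepG2-AhR-luc (HG2L7.5c1) cells, 4000/well, treated 24 h at 37 C with compound; viability measured as CellTiter-Fluor fluorescence after 30 min in the same wells as the luciferase read.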
# [3] = target: Peroxisome proliferator-activated receptor gamma (Homo sapiens) (UniProt P37231); experiment: qHTS assay to identify small molecule agonists of the peroxisome proliferator-activated receptor gamma (PPARg) signaling pathway (AID 743094; active = well fitted activation curve with a large enough effect in the signal ratio in the repeat runs, not every such curve was filed as active; the % refers to the signal ratio)
# Procedure, shortened: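 Agonism was assessed in a beta-lactamase reporter system, HEK293H cells with a stably integrated UAS-bla construct under PPARg control; the 17 h treatment at 37C preceded a 1 h room-temperature FRET substrate read.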
# [4] = target: Peroxisome proliferator-activated receptor gamma (Homo sapiens) (UniProt P37231); experiment: qHTS assay to identify small molecule antagonists of the peroxisome proliferator-activated receptor gamma (PPARg) signaling pathway (AID 743191; calls by dose curve; also: nearly all actives have a fitted effect of over 30% in size; also: potency is read from the fitted curve at half-maximal effect)
# Procedure, shortened: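 GeneBLAzer PPARg UAS-bla HEK293H cells, 5 h post-plating, exposed to compounds 17 h at 37C. LiveBLAzer B/G FRET substrate added for 1 h at room temperature; beta-lactamase reporter read by fluorescence intensity.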
# [5] = qHTS assay to identify small molecule antagonists of the peroxisome proliferator-activated receptor gamma (PPARg) signaling pathway - cell viability counter screen (AID 743194); conditions: Potency: co-treated with 50 nM rosiglitazone; also: nearly all actives have a fitted effect of over 55% in size; also: potency is read from the fitted curve at half-maximal effect
# Procedure, shortened: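 Cytotoxicity counter screen in PPARg-bla HEK293H cells, same wells as reporter assay. Compounds plus 50 nM rosiglitazone (final) for 17 h at 37 C, then viability read by CellTiter-Glo luminescence.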
# [6] = qHTS assay for small molecule agonists of the antioxidant response element (ARE) signaling pathway (AID 743202; active = well fitted activation curve with a large enough effect in the signal ratio in the repeat runs, not every such curve was filed as active; the % refers to the signal ratio; also: potency is read from the fitted curve at half-maximal effect)
# Procedure, shortened: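 HepG2 ARE-bla reporter line, 2,000 cells/well; 5 h preincubation 37 C/5% CO2; compound (DMSO) 16 h 37 C; B/G FRET substrate 2 h RT; fluorescence intensity.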
# [7] = qHTS assay for small molecule agonists of the antioxidant response element (ARE) signaling pathway - cell viability counter screen (AID 743203; calls by dose curve; also: nearly all actives have a fitted effect of over 55% in size; also: potency is read from the fitted curve at half-maximal effect)
# Procedure, shortened: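 ATP content via CellTiter-Glo luminescence served as the viability measure. Cells: ARE-bla HepG2, 2,000 per well. Exposure: 16 hrs, 37C/5% CO2.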
# [8] = qHTS assay for small molecule activators of the heat shock response signaling pathway - cell viability counter screen (AID 743209); also: nearly all actives have a fitted effect of over 50% in size
# Procedure, shortened: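 Compounds dissolved in DMSO were added to overnight-plated HSE-bla HeLa cells and left 5 h at 37 C. Cell viability was quantified by luminescence using CellTiter-Glo.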
# [9] = qHTS assay to identify small molecule agonists of the peroxisome proliferator-activated receptor delta (PPARd) signaling pathway - cell viability counter screen (AID 743211); also: nearly all actives have a fitted effect of over 55% in size; also: potency is read from the fitted curve at half-maximal effect
# Procedure, shortened: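 Tox21 library compounds, delivered in DMSO, were incubated 17 h with PPARd-bla HEK293H cells; cytotoxicity was taken from CellTiter-Glo luminescence read 30 min after reagent addition.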
# [10] = target: Peroxisome proliferator-activated receptor delta (Homo sapiens) (UniProt Q03181); experiment: qHTS assay to identify small molecule agonists of the peroxisome proliferator-activated receptor delta (PPARd) signaling pathway (AID 743212; calls by dose curve)
# Procedure, shortened: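 Read-out: beta-lactamase FRET fluorescence after 2 h room-temperature incubation with LiveBLAzer B/G substrate. Cells were HEK293H carrying a UAS-bla reporter for PPARd, treated at 37 C with DMSO-dissolved compounds.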
# [11] = qHTS assay to identify small molecule antagonists of the farnesoid-X-receptor (FXR) signaling pathway - cell viability counter screen (AID 743221; active = well fitted cell-killing curve with a large enough effect in the repeat runs, not every such curve was filed as active; also: nearly all actives have a fitted effect of over 50% in size)
# Procedure, shortened: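 Cytotoxicity is taken from ATP luminescence (CellTiter-Glo, 30 min, room temperature) in FXR-bla HEK 293T cells previously incubated 16 h at 37 C with compound and chenodeoxycholic acid at 50 uM final.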
# [12] = target: Vitamin D3 receptor (Homo sapiens) (UniProt P11473); experiment: qHTS assay to identify small molecule agonists of the vitamin D receptor (VDR) signaling pathway (AID 743222; calls by dose curve)
# Procedure, shortened: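 Tox21 cell reporter format: VDR-bla line, 16 h compound exposure in 5% CO2 at 37C, then fluorescence intensity after 2 h with LiveBLAzer B/G FRET substrate.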
# [13] = target: Aryl hydrocarbon receptor (Homo sapiens) (UniProt P35869); experiment: qHTS assay to identify small molecule that activate the aryl hydrocarbon receptor (AhR) signaling pathway (AID 743085);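 also: HG2L7.5c1 human HepG2 liver cells with stably integrated DRE-driven firefly reporter; series mostly up to about 70 µM; nearly all actives have a fitted effect of over 15% in size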
# Procedure, shortened: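 A multiplexed format paired cell viability (CellTiter-Fluor fluorescence) with AhR-dependent luciferase output (ONE-Glo luminescence) in the same wells of HepG2 DRE-luc cells after 24 h compound exposure at 37C.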
# [14] = qHTS assay to identify small molecule antagonists of the peroxisome proliferator-activated receptor delta (PPARd) signaling pathway - cell viability counter screen (AID 743213); also: nearly all actives have a fitted effect of over 50% in size; also: potency is read from the fitted curve at half-maximal effect
# Procedure, shortened: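 HEK293H cells with the PPARd UAS-bla reporter, co-treated 17 h at 37 C with compounds and L165041 (300 nM final), were lysed with CellTiter-Glo. Luminescence indicated viable cell content.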
# [15] = target: Peroxisome proliferator-activated receptor delta (Homo sapiens) (UniProt Q03181); experiment: qHTS assay to identify small molecule antagonists of the peroxisome proliferator-activated receptor delta (PPARd) signaling pathway (AID 743215; active = well fitted inhibition curve with a large enough effect in the signal ratio in the repeat runs, not every such curve was filed as active; the % refers to the signal ratio;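 also: cells stimulated with agonist L165041 at 300 nM final during compound exposure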; also: potency is read from the fitted curve at half-maximal effect)
# Procedure, shortened: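 Here, a reporter line (HEK293H, beta-lactamase under a UAS) measures PPARd signaling. Compounds are tested against agonist L165041 at 300 nM final concentration over 17 h at 37 C, with fluorescence read after substrate.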
# [16] = qHTS assay for small molecule activators of the heat shock response signaling pathway (AID 743210; active = well fitted activation curve with a large enough effect in the signal ratio in the repeat runs, with a control signal flat, not every such curve was filed as active; the % refers to the signal ratio;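 also: HeLa cells with beta-lactamase reporter driven by heat shock elements; series mostly up to about 63 µM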)
# Procedure, shortened: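 Beta-lactamase reporter read-out: FRET substrate fluorescence after 2.5 h at RT, following 5 h compound treatment at 37 C of HeLa cells carrying HSE-driven bla reporter; quantitative HTS format.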
# [17] = qHTS assay to identify small molecule agonists of the farnesoid-X-receptor (FXR) signaling pathway - cell viability counter screen (AID 743218); also: nearly all actives have a fitted effect of over 45% in size; also: potency is read from the fitted curve at half-maximal effect
# Procedure, shortened: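 Quantitative HTS counter screen measuring ATP-based viability via CellTiter-Glo luminescence in HEK 293T cells carrying a UAS-driven beta-lactamase reporter, after 16 h compound exposure at 37 C.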
# [18] = target: Vitamin D3 receptor (Homo sapiens) (UniProt P11473); experiment: qHTS assay to identify small molecule antagonists of the vitamin D receptor (VDR) signaling pathway (AID 743223; active = well fitted inhibition curve with a large enough effect in the signal ratio in the repeat runs, not every such curve was filed as active; the % refers to the signal ratio)
# Procedure, shortened: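 Quantitative HTS in VDR-bla reporter cells stimulated with 1alpha,25-dihydroxyvitamin D3, 3 nM final. Compound exposure 16 h, 37C, 5% CO2. Read-out: beta-lactamase FRET substrate fluorescence, 2 h RT.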
# [19] = target: Bile acid receptor (Homo sapiens) (UniProt Q96RI1); experiment: qHTS assay to identify small molecule antagonists of the farnesoid-X-receptor (FXR) signaling pathway (AID 743217; active = well fitted inhibition curve with a large enough effect in the signal ratio in the repeat runs, not every such curve was filed as active; the % refers to the signal ratio)
# Procedure, shortened: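 Test compounds are pin-transferred onto FXR-bla HEK 293T cells, then chenodeoxycholic acid is added at 50 uM final. After 16 h at 37 °C, LiveBLAzer B/G substrate is applied for 2 h at room temperature and fluorescence read.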
# [20] = target: Bile acid receptor (Homo sapiens) (UniProt Q96RI1); experiment: qHTS assay to identify small molecule agonists of the farnesoid-X-receptor (FXR) signaling pathway (AID 743220; active = well fitted activation curve with a large enough effect in the signal ratio in the repeat runs, not every such curve was filed as active; the % refers to the signal ratio)
# Procedure, shortened: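 FXR-UAS-bla HEK 293T cells carrying a UAS-driven beta-lactamase reporter were plated for 5 h at 37C/5% CO2, then exposed to DMSO-dissolved Tox21 10K compounds for 16 h at 37C. A LiveBLAzer B/G FRET substrate was loaded for 2 h at room temperature before fluorescence reading.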
# Vitamin D3 receptor (Homo sapiens), sequence (P11473 whole entry, looked up): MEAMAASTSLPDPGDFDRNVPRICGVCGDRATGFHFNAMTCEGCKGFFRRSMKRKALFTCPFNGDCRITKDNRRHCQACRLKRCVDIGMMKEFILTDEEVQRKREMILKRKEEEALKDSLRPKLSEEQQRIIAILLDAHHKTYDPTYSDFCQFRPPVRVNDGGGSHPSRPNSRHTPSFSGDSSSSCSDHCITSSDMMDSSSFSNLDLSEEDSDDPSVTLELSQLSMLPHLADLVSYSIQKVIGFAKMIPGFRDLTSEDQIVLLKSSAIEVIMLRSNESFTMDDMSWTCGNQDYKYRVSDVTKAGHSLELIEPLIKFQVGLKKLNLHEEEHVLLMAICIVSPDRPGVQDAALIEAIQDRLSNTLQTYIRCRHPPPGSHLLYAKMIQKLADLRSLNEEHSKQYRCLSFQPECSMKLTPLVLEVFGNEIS
# Bile acid receptor (Homo sapiens), sequence (Q96RI1 whole entry, looked up): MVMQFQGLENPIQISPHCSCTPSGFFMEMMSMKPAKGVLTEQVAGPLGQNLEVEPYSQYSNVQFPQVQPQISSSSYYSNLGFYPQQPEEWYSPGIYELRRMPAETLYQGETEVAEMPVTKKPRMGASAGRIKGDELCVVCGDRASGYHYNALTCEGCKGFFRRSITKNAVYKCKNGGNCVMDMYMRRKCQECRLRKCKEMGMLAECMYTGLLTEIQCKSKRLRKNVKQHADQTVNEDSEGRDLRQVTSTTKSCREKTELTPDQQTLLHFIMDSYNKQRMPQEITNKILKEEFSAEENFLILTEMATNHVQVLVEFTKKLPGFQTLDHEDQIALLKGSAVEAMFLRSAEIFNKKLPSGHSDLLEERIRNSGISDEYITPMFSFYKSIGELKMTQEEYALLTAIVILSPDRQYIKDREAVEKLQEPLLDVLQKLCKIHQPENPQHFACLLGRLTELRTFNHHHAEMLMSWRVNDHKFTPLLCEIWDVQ
# Peroxisome proliferator-activated receptor delta (Homo sapiens), sequence (Q03181 whole entry, looked up): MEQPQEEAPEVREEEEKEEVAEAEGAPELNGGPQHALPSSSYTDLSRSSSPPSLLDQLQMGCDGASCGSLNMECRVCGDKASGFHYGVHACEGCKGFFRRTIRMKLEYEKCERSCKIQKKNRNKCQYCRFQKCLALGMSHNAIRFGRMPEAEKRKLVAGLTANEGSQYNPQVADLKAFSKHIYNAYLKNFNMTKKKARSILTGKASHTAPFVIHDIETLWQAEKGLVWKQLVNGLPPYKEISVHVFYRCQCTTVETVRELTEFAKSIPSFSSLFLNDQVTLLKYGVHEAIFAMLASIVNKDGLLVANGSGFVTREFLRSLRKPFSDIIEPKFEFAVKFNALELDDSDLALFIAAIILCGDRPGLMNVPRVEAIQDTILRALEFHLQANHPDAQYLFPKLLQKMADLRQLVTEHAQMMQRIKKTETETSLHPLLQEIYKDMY
# Peroxisome proliferator-activated receptor gamma (Homo sapiens), sequence (P37231 whole entry, looked up): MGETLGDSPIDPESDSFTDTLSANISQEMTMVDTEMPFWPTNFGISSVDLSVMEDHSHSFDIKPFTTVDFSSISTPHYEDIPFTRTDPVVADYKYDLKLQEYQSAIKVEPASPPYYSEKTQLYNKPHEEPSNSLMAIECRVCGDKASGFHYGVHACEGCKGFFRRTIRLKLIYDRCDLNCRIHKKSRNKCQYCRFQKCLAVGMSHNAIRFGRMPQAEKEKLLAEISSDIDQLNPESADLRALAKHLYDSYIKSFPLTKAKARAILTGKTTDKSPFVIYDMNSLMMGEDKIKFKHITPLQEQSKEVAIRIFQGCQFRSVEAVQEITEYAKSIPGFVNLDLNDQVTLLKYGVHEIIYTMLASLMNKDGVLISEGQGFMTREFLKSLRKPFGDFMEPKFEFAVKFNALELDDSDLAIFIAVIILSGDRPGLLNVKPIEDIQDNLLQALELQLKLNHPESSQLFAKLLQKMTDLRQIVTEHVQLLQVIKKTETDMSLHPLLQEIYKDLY
# Aryl hydrocarbon receptor (Homo sapiens), sequence (P35869 whole entry, looked up): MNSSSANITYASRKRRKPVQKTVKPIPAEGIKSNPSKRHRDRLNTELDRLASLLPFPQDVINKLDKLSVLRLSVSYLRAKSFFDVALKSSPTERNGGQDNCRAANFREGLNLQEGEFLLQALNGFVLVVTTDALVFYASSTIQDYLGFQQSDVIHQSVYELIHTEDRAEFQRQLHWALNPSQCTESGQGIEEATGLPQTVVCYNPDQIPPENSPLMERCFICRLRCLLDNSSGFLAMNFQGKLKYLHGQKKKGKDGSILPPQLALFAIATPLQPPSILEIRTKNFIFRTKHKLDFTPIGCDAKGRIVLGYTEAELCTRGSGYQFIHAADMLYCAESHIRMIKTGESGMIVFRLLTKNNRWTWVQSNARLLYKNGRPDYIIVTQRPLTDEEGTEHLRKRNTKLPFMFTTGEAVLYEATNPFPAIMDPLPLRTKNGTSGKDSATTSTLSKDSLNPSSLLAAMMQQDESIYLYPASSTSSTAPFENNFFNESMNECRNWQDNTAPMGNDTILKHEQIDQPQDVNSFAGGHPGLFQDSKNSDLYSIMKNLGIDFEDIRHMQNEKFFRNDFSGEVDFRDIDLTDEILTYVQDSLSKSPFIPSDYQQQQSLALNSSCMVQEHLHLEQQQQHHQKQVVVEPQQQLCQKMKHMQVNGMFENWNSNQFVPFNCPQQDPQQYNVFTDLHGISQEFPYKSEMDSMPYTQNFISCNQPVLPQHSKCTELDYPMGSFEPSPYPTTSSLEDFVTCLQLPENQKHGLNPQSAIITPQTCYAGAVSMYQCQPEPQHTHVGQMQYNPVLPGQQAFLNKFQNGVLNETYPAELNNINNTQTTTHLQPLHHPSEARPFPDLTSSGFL
SMILES,Potency [1],Potency [2],Potency [3],Potency [4],Potency [5],Potency [6],Potency [7],Potency [8],Potency [9],outcome [10],Potency [11],outcome [12],Potency [13],Potency [14],Potency [15],outcome [16],Potency [17],outcome [18],Potency [19],outcome [20]
O=C=Nc1ccc(Cl)cc1,inactive,inactive,inactive,inactive,inactive,43.3 µM (active),inactive,inactive,inactive,inactive,inactive,inactive,,,,,,,,
CC(c1ccc(O)cc1)(c1ccc(O)cc1)c1ccc(O)cc1,inactive,,inactive,21.9 µM (active),,,,inactive,,,inactive,inactive,inactive,inactive,4.9 µM (active),,,,,
CCN(C)N=O,inactive,inactive,inactive,inactive,inactive,,inactive,inactive,inactive,inactive,inactive,inactive,,,inactive,inactive,inactive,inactive,,
CCCCN(N=O)C(=N)N[N+](=O)[O-],inactive,inactive,,,inactive,,inactive,,inactive,inactive,inactive,inactive,,inactive,inactive,,inactive,inactive,,
COC(C)(C)CCC[C@H](C)C/C=C/C(C)=C/C(=O)OC(C)C,inactive,inactive,inactive,,,,,,38.9 µM (active),,inactive,,,,,,,,,
O=C1c2ccccc2C(=O)C1C(=O)C(c1ccccc1)c1ccccc1,inactive,inactive,,,,,inactive,inactive,,,,,,inactive,,inactive,,,,
Brc1ccccc1,inactive,inactive,,inactive,,inactive,inactive,inactive,inactive,inactive,inactive,inactive,,,inactive,inactive,inactive,,,
CN(N=O)c1ccc([N+](=O)[O-])cc1,inactive,inactive,,inactive,,,inactive,inactive,inactive,,inactive,inactive,,inactive,,inactive,,inactive,inactive,
O=C(O)C1(c2ccc3c(c2)OC[C@H](Cc2ccc(-c4ccccc4)cc2)[C@H]3O)CCCC1,inactive,inactive,,,43.6 µM (active),,,,49 µM (active),,,,,43.6 µM (active),,,,,inactive,
CCCCCCC#N,inactive,inactive,,inactive,,,inactive,,inactive,inactive,inactive,inactive,,inactive,inactive,inactive,inactive,inactive,inactive,inactive
Clc1cccc(SC2CCNCC2)n1,inactive,29.8 µM (active),,inactive,inactive,inactive,inactive,inactive,inactive,inactive,inactive,,,,inactive,inactive,inactive,inactive,inactive,inactive
OCCCBr,inactive,inactive,inactive,,inactive,,,,inactive,,,,,,,inactive,inactive,,,
COc1cc(Cl)c(OC)cc1Cl,inactive,inactive,,inactive,inactive,,inactive,inactive,inactive,,,inactive,,inactive,,inactive,inactive,,,
CCBr,inactive,inactive,,,,inactive,inactive,inactive,inactive,inactive,,inactive,,inactive,inactive,,inactive,inactive,,
IC(I)=C(I)I,15.4 µM (active),43.3 µM (active),,,,,6.11 µM (active),,9.77 µM (active),,,,,12.3 µM (active),15.5 µM (active),,12.3 µM (active),,,
CNP(=O)(OC)Oc1ccc(C(C)(C)C)cc1Cl (stereo unspecified),inactive,inactive,,43.6 µM (active),,,inactive,inactive,inactive,inactive,inactive,inactive,,inactive,inactive,inactive,inactive,inactive,,
CCCCCCCCCCOC(=O)c1ccccc1C(=O)OCCCCCCCCCC,inactive,inactive,,,,inactive,inactive,inactive,inactive,inactive,,,,inactive,inactive,inactive,,,inactive,
O=[N+]([O-])c1ccccc1CCl,inactive,inactive,,inactive,inactive,,inactive,inactive,inactive,inactive,inactive,inactive,,inactive,inactive,inactive,inactive,,inactive,inactive
[CH3][Sn]([CH3])([Cl])[Cl],inactive,inactive,inactive,,,34.4 µM (active),inactive,inactive,,,,inactive,,inactive,,,55.9 µM (active) and inactive,inactive,,
Nc1ccc([N+](=O)[O-])cc1[N+](=O)[O-],inactive,inactive,inactive,,inactive,,inactive,inactive,inactive,inactive,,inactive,,inactive,inactive,inactive,,inactive,,
Cl/C=C\Cl,inactive,inactive,,,inactive,inactive,inactive,inactive,inactive,inactive,inactive,inactive,,inactive,inactive,,inactive,inactive,,
